Data published in PubChem BioAssay (NCATS).
Inconclusive results are not listed. A call without a number means that no potency is given here. Calls of active or inactive are those of the source. Calls follow the shape of the dose curve; as a rule, active = well fitted inhibition curve with a large enough effect; inconclusive = small, poorly fitted or top-dose-only effect; inactive = flat fitted curve, though single readings scatter.

Tests used:
Assay in all cases: qHTS profiling for inhibitors of Plasmodium falciparum proliferation (AID 504749); also: nearly all actives have a fitted effect of over 60% in size
Conditions in all cases: P. falciparum in erythrocytes, SYBR Green DNA, 72 h; series mostly up to 28.7 µM
CP329 = test system: CP329
Procedure, shortened: (§1)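 Fluorescence of SYBR Green-bound parasite DNA, read at 485/535 nm, served as the growth measure. Infected erythrocytes were cultured with compound 72 h; artemisinin (0.29 uM) and DMSO wells defined the normalization range.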

CP335 = test system: CP335
Procedure, shortened: as §1

DFO2036 = test system: DFO2036
Procedure, shortened: as §1

DIV14 = test system: DIV14
Procedure, shortened: as §1

DIV17 = test system: DIV17
Procedure, shortened: as §1

DIV30 = test system: DIV30
Procedure, shortened: as §1

Dd2 = test system: Dd2
Procedure, shortened: as §1

ECU = test system: ECU
Procedure, shortened: as §1

FAB9 = test system: FAB9
Procedure, shortened: as §1

GB4 = test system: GB4
Procedure, shortened: as §1
Potency is read from the fitted curve at half-maximal effect.

Row | SMILES | Potency (CP329) | Potency (CP335) | Potency (DFO2036) | Potency (DIV14) | Potency (DIV17) | Potency (DIV30) | Potency (Dd2) | Potency (ECU) | Potency (FAB9) | Potency (GB4)
1 | O=C(CS(=O)Cc1ccco1)NCC=CCOc1cc(CN2CCCCC2)ccn1 (stereo not drawn) | inactive | inactive | inactive | inactive | inactive | inactive | inactive | inactive | inactive | inactive
2 | CCOc1cc(CC(=O)N[C@@H](CC(C)C)c2ccccc2N2CCCCC2)ccc1C(=O)O | inactive | inactive | inactive | inactive | inactive | inactive | inactive | inactive | inactive | inactive
3 | CCC(C)(Oc1ccc(C2(c3ccc(OC(C)(CC)C(=O)O)cc3)CCCCC2)cc1)C(=O)O (stereo not drawn) | inactive | inactive | inactive | inactive | inactive | inactive | inactive | inactive | inactive | inactive
4 | O=C(O)c1cc(=O)c2c(OCC(O)COc3cccc4oc(C(=O)O)cc(=O)c34)cccc2o1 | inactive | inactive | inactive | inactive | inactive | inactive | inactive | inactive | inactive | inactive
5 | CC(C)[C@H](N)C(=O)OCCOCn1cnc2c(=O)[nH]c(N)nc21 | inactive | inactive | inactive | inactive | inactive | inactive | inactive | inactive | inactive | inactive
6 | Cn1c(NCCN(CCO)CCCc2ccc([N+](=O)[O-])cc2)cc(=O)n(C)c1=O | inactive | inactive | inactive | inactive | inactive | inactive | inactive | inactive | inactive | inactive
7 | COc1cc(OC)c(C(=O)CCCN2CCCC2)c(OC)c1 | inactive | inactive | inactive | inactive | – | inactive | inactive | inactive | inactive | inactive
8 | CC(C)c1ccc2oc3nc(N)c(C(=O)O)cc3c(=O)c2c1 | inactive | inactive | inactive | inactive | inactive | inactive | inactive | – | inactive | inactive
9 | Cc1ccc(C)c(OCCCC(C)(C)C(=O)O)c1 | inactive | inactive | inactive | inactive | inactive | inactive | inactive | inactive | inactive | inactive
10 | Cc1cc(=O)c2c(O)c3c(O)cc(=O)c4c3c3c(cc(O)c1c23)C(C)(C)C=4O | 2.13 µM (active) | 2.39 µM (active) | 1.12 µM (active) | 2.39 µM (active) | 2.69 µM (active) | – | 1.26 µM (active) | 2 µM (active) | inactive | 2.13 µM (active)
11 | Clc1ccc(C(Cn2ccnc2)OCc2ccsc2Cl)c(Cl)c1 (stereo not drawn) | 13.5 µM (active) | 4.78 µM (active) | 3.16 µM (active) | 1.9 µM (active) | 1.69 µM (active) | 4.78 µM (active) | 3.16 µM (active) | 1.41 µM (active) | – | 1.69 µM (active)
12 | Nc1ccn([C@@H]2O[C@H](CO)[C@@H](O)C2O)c(=O)n1 (stereo partly drawn) | inactive | inactive | inactive | inactive | inactive | – | inactive | inactive | inactive | inactive
13 | O=C(O)CCNC(=O)c1ccc(N=Nc2ccc(O)c(C(=O)O)c2)cc1 | inactive | inactive | inactive | inactive | inactive | inactive | – | inactive | inactive | inactive
14 | Cc1c(OCC(F)(F)F)ccnc1CS(=O)c1nc2ccccc2[nH]1 (stereo not drawn) | inactive | inactive | inactive | – | inactive | inactive | inactive | inactive | inactive | inactive
15 | CCN(CCO)CCCC(C)Nc1ccnc2cc(Cl)ccc12 (stereo not drawn) | inactive | inactive | inactive | – | inactive | inactive | inactive | – | 1.41 µM (active) | –
16 | Cc1cc2cc3c(C)cc(=O)oc3c(C)c2o1 | inactive | inactive | inactive | inactive | inactive | inactive | inactive | inactive | inactive | inactive
17 | COc1ccc(C2(C#N)CCC(C(=O)O)CC2)cc1OC1CCCC1 (stereo not drawn) | inactive | inactive | inactive | inactive | inactive | inactive | inactive | inactive | inactive | inactive
18 | CCCCc1ccc2nc(NC(=O)OC)[nH]c2c1 | inactive | inactive | inactive | inactive | inactive | inactive | inactive | inactive | inactive | inactive
19 | CCN(CC)CCOc1ccc(Cc2ccccc2)cc1 | inactive | inactive | inactive | – | inactive | inactive | inactive | inactive | inactive | inactive
20 | CN(C)C(=O)COC(=O)Cc1ccc(OC(=O)c2ccc(N=C(N)N)cc2)cc1 | inactive | inactive | inactive | inactive | inactive | inactive | – | inactive | inactive | inactive
21 | COCCCOc1ccnc(CS(=O)c2nc3ccccc3[nH]2)c1C (stereo not drawn) | inactive | inactive | inactive | – | – | inactive | – | inactive | inactive | inactive
22 | C=C(c1ccc(C(=O)O)cc1)c1cc2c(cc1C)C(C)(C)CCC2(C)C | inactive | – | inactive | – | inactive | inactive | – | inactive | inactive | inactive
23 | O=C(OC1C[C@H]2CC[C@@H](C1)[N+]21CCCC1)C(O)(c1ccccc1)c1ccccc1 (stereo partly drawn) | 4.78 µM (active) | 4.26 µM (active) | – | – | – | 4.78 µM (active) | 0.0891 µM (active) | 5.01 µM (active) | – | 4.26 µM (active)
24 | Cc1ccc(NC(=O)c2ccc(CN3CCN(C)CC3)cc2)cc1Nc1nccc(-c2cccnc2)n1 | – | – | – | 15.1 µM (active) | 15.1 µM (active) | 12 µM (active) | 10 µM (active) | 8.91 µM (active) | – | 15.1 µM (active)

Row | SMILES | Potency (CP329) | Potency (CP335) | Potency (DFO2036) | Potency (DIV14) | Potency (DIV17) | Potency (DIV30) | Potency (Dd2) | Potency (ECU) | Potency (FAB9) | Potency (GB4)
25 | Cc1nc2n(c(=O)c1CCN1CCC(c3noc4cc(F)ccc34)CC1)CCCC2 | inactive | – | inactive | – | inactive | inactive | inactive | inactive | inactive | inactive
26 | CCCCC(CC)COC(=O)C(C#N)=C(c1ccccc1)c1ccccc1 (stereo not drawn) | inactive | – | – | inactive | inactive | inactive | – | 8.91 µM (active) | inactive | –
27 | O=C1CCc2ccc(OCCCCN3CCN(c4cccc(Cl)c4Cl)CC3)cc2N1 | inactive | – | – | inactive | inactive | inactive | – | – | inactive | inactive
28 | NNc1nncc2ccccc12 | inactive | – | – | 6.42 µM (active) | 5.1 µM (active) | – | 3.98 µM (active) | – | – | –
29 | CCc1nc(N)nc(N)c1-c1ccc(Cl)cc1 | – | – | inactive | – | – | – | inactive | 0.0501 µM (active) | 0.0501 µM (active) | 0.019 µM (active)
30 | CCCCCCCCOc1ccccc1C(=O)Nc1ccc(C(=O)OCC[N+](C)(CC)CC)cc1 | – | 6.01 µM (active) | 8.91 µM (active) | – | – | – | – | 10 µM (active) | inactive | 12 µM (active)
31 | Cc1cc(C2CCCCC2)n(O)c(=O)c1 | – | – | – | – | – | – | inactive | – | 3.55 µM (active) | 6.42 µM (active)
32 | Cc1cc(=O)oc2cc(O)ccc12 | inactive | – | – | inactive | inactive | inactive | – | – | inactive | inactive
33 | Cc1nc(Nc2ncc(C(=O)Nc3c(C)cccc3Cl)s2)cc(N2CCN(CCO)CC2)n1 | inactive | inactive | inactive | – | 13.5 µM (active) | 13.5 µM (active) | – | – | inactive | 15.1 µM (active)
34 | Cc1c(C(=O)NN2CCCCC2)nn(-c2ccc(Cl)cc2Cl)c1-c1ccc(Cl)cc1 | – | – | – | 13.5 µM (active) | 13.5 µM (active) | 12 µM (active) | – | – | – | –
35 | N=C(N)c1ccc2cc(OC(=O)c3ccc(N=C(N)N)cc3)ccc2c1 | – | – | – | 7.57 µM (active) | – | – | – | – | – | 5.36 µM (active)
36 | N=C(N=C(N)N)N1CCOCC1 | – | inactive | inactive | inactive | inactive | inactive | inactive | inactive | inactive | inactive
37 | CC1=C(C)C(=O)C(C(CCCCCC(=O)O)c2ccccc2)=C(C)C1=O (stereo not drawn) | inactive | inactive | inactive | – | – | – | inactive | inactive | inactive | –
38 | O=c1oc2cc(O)ccc2s1 | inactive | inactive | inactive | – | – | inactive | inactive | inactive | inactive | –
39 | Nc1nc(Cl)nc2c1ncn2[C@H]1C[C@H](O)[C@@H](CO)O1 | – | – | inactive | – | – | – | inactive | inactive | inactive | –
40 | CCCCN(CCCC)CCC(O)c1cc2c(Cl)cc(Cl)cc2c2cc(C(F)(F)F)ccc12 (stereo not drawn) | 0.051 µM (active) | 0.0081 µM (active) | 0.0089 µM (active) | – | – | 0.0102 µM (active) | 0.0028 µM (active) | 0.0079 µM (active) | 0.0112 µM (active) | –
41 | CC[C@]1(O)C[C@H]2CN(CCc3c([nH]c4ccccc34)[C@@](C(=O)OC)(c3cc4c(cc3OC)N(C=O)[C@H]3[C@@](O)(C(=O)OC)[C@H](OC(C)=O)[C@]5(CC)C=CCN6CC[C@]43[C@@H]65)C2)C1 | – | – | 1.78 µM (active) | – | – | 3.38 µM (active) | 0.199 µM (active) | – | – | –
42 | CCC[C@@H]1C[C@@H](C(=O)N[C@@H]([C@H]2O[C@H](SC)[C@H](O)[C@@H](O)[C@H]2O)[C@@H](C)O)N(C)C1 | – | – | – | – | – | – | 0.0089 µM (active) | – | inactive | –
43 | CN(c1nccc(=O)[nH]1)C1CCN(c2nc3ccccc3n2Cc2ccc(F)cc2)CC1 | inactive | inactive | inactive | – | – | – | – | – | inactive | –
44 | CNC[C@H](O)c1ccc(O)c(O)c1 | inactive | – | inactive | inactive | inactive | inactive | inactive | inactive | inactive | inactive
45 | O=C1c2ccccc2-c2n[nH]c3cccc1c23 | inactive | – | inactive | inactive | inactive | inactive | inactive | inactive | inactive | –
46 | O=C(O)c1cn(-c2ccc(F)cc2)c2cc(N3CCNCC3)c(F)cc2c1=O | – | – | – | – | inactive | inactive | – | inactive | inactive | –
47 | COc1ccc2cc([C@H](C)C(=O)O)ccc2c1 | inactive | – | inactive | inactive | inactive | inactive | inactive | inactive | inactive | inactive
48 | CN1CCC(=C2c3ccccc3CCc3sccc32)CC1 | inactive | – | – | 4.78 µM (active) | 4.26 µM (active) | – | 5.01 µM (active) | inactive | inactive | 6.01 µM (active)
